BoNT A protease: BoNT/A light chain protease inhibitors, primary screen, biochemical, flow cytometry, MLPCN library; multiplex microsphere protease substrate cleavage; 360,000 tested, 0.17% active; inhibition, % at 10 µM; Botulinum neurotoxin type A light chain protease (Clostridium botulinum A str. ATCC 3502); AID 588499, 2011
MazEF act: activators of E. coli MazEF toxin-antitoxin RNase, primary screen, biochemical, fluorescence, uHTS | FAM/BHQ RNA-DNA oligo cleavage fluorescence, 5 h | Endoribonuclease toxin MazF (Escherichia coli (strain K12)), P0AE70 | 350,000 tested, 0.32% active | activation, % at 20 µM; in the data active = activation above about 50%
Target sequence (P0AE70 whole entry, looked up): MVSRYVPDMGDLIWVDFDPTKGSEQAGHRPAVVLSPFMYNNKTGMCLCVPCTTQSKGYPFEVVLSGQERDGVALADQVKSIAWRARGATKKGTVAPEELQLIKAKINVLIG
Anthrax LF inh2: Bacillus anthracis LF protease inhibitors, primary screen, biochemical, multiplex microsphere, MLPCN library; Lethal factor (Bacillus anthracis), P15917; multiplex microsphere protease cleavage assay; inhibition, % at 10 µM; 360,000 tested, 0.12% active; AID 588501, 2011
DUSP3 inh: VHR1 phosphatase inhibitors, primary screen, biochemical, absorbance, uHTS. Dual specificity protein phosphatase 3 (Homo sapiens), P51452. recombinant VHR phosphatase, pNPP absorbance. inhibition, % at 13.3 µM. 290,000 tested, 0.52% active; in the data active = inhibition above about 50%
Target sequence (P51452 whole entry, looked up): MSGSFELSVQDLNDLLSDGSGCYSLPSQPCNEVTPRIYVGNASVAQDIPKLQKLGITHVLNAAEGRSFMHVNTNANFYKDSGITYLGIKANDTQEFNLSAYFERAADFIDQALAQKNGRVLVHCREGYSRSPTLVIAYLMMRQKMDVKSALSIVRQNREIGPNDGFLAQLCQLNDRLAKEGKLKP
BoNT F protease: BoNT/F light chain protease inhibitors, primary screen, biochemical, flow cytometry, MLPCN library | AID 588497, 2011 | Multiplex microsphere protease cleavage assay | inhibition, % at 10 µM | 360,000 tested, 0.22% active; in the data active = inhibition above about 35%, passing the limit was not always enough; inconclusive = no clear call, values can overlap the other calls
Autofluor counter: compound fluorescence in toxin protease inhibitor counterscreen. compound autofluorescence counterscreen, microsphere flow cytometry; active compounds read high. fluorescence intensity (no concentration beside the values). 360,000 tested, 3.1% active. AID 624483; in the data active = fluorescence intensity above about 16000; inconclusive = no clear call, values can overlap the other calls
BoNTA LC inh 1: BoNT/A light chain protease inhibitors, confirmation, biochemical, flow cytometry, cherry pick 1. shares compounds with BoNT F protease. multiplex microsphere protease assay. inhibition, % at 10 µM. 720 tested, 3% active; in the data active = inhibition above about 32%
BoNTF LC inh 1: BoNT/F light chain protease inhibitors, confirmation, biochemical, flow cytometry, cherry pick 1; shares compounds with BoNT F protease; 720 tested, under 10 active; inhibition, % at 10 µM; multiplex microsphere protease cleavage assay; call rule not given here
LF protease CP1: Bacillus anthracis LF protease inhibitors, confirmation, biochemical, multiplex microsphere, cherry pick 1 | shares compounds with BoNT F protease | 720 tested, under 10 active | inhibition, % at 10 µM | multiplex microsphere protease cleavage assay; call rule not given here
Numbers stand for hits; i = inactive; ? = inconclusive; nt = not tested or not shown; + = active, no number. In the library only some 4.1% were active in any assay of this set; here they are far more common. Cut-off read from the data, not from the text of the source, unless noted: active = inhibition above about 30%; inconclusive = no clear call, values can overlap the other calls; inactive = below that.

SMILES	BoNT A protease	MazEF act	Anthrax LF inh2	DUSP3 inh	BoNT F protease	Autofluor counter	others
Cc1ccc(OCCn2cc(/C=C(\C#N)C(=O)NCC3CCCO3)c3ccccc32)cc1C (stereo not drawn)	i	114	i	i	i	i
COc1ccc(NC(=O)C2CC(c3ccc(Cl)cc3)=NO2)cc1 (stereo not drawn)	i	i	45.4	i	i	i	BoNTA LC inh 1=i;BoNTF LC inh 1=i;LF protease CP1=i
O=C(NCCCN1CCCC1=O)C(=O)NCC1OCCN1S(=O)(=O)c1cc(F)ccc1F (stereo not drawn)	i	i	i	nt	i	i
COc1ccc(C(=O)NCC2CCCO2)cc1 (stereo not drawn)	i	i	i	i	35.8	i	BoNTA LC inh 1=i;BoNTF LC inh 1=i;LF protease CP1=i
Cc1cc(=O)n2ccccc2c1C#N	?	i	i	i	i	22057
Cc1cc(C)c(C#N)c(SCC(=O)c2cccs2)n1	?	108.7	i	i	i	22840
COc1ccccc1CN1CCNC(=O)C1CC(=O)NCc1c(C)n[nH]c1C (stereo not drawn)	i	i	i	i	41	i	BoNTA LC inh 1=i;BoNTF LC inh 1=i;LF protease CP1=i
O=C(O)c1ccc(Nc2ncc([N+](=O)[O-])cc2[N+](=O)[O-])cc1	i	i	i	i	i	i
Cc1nc2cc(F)ccc2n1C1CCN(Cc2nnnn2CCc2ccccc2)CC1	i	i	i	i	42.1	i	BoNTA LC inh 1=i;BoNTF LC inh 1=i;LF protease CP1=i
COc1cccc(NC(=O)N(C)C[C@@H]2OCc3cn(nn3)CCCC(=O)N([C@H](C)CO)C[C@H]2C)c1	i	i	i	nt	i	i
CC1CN(Cc2nc3c(c(=O)n(C)c(=O)n3C)n2Cc2ccccc2)CC(C)O1 (stereo not drawn)	i	i	i	i	i	i
CCOc1ccc(NS(=O)(=O)c2ccc(C(=O)NCC(c3ccco3)N3CCCC3)cc2)cc1 (stereo not drawn)	i	52	i	nt	i	i
CCCCn1cnc2cc(NCc3ccncc3)ccc21	i	i	i	i	i	19414
C=C(C)CSc1nc2ncccc2[nH]1	i	i	i	i	i	i
COc1ccc(CCNC(=O)C2CCN(S(=O)(=O)N3CCOCC3)CC2)cc1OC	i	i	i	i	36	i	BoNTA LC inh 1=i;BoNTF LC inh 1=i;LF protease CP1=i
COc1ccccc1NS(=O)(=O)c1cccc(NC(=O)Cc2cccs2)c1	i	i	i	i	i	i
CCOc1cccc(OCC)c2c(C)[n+](CC3CCCO3)c(C)c1-2 (stereo not drawn)	i	i	i	52	i	i
CCCC(C(=O)NC(C)(C)CC)N(CC1CCCO1)C(=O)CNS(=O)(=O)c1ccc(F)cc1 (stereo not drawn)	i	i	30	i	i	i	BoNTA LC inh 1=i;BoNTF LC inh 1=i;LF protease CP1=i
CCOC(=O)c1ccc(CC(=O)c2oc3cc(O)ccc3c2C)o1	i	67	i	i	i	i
CCCn1c2ccccc2c2nc3ccccc3nc21	57	i	31	i	i	i	BoNTA LC inh 1=i;BoNTF LC inh 1=i;LF protease CP1=i
CC(C)c1nc(Cl)c(C#N)c2c1COC(C)(C)C2	?	i	i	i	?	i
Cc1cccc(C(=O)N2CCC(C)(C(=O)NS(=O)(=O)C3CC3)C2)c1C (stereo not drawn)	i	nt	i	nt	i	i
Cc1cc(Cl)c2oc(C(=O)N(C)CC3CCOCC3)c(C)c2c1	i	i	i	i	i	i
CC1(C(=O)NCc2ccco2)Cc2c(-c3ccccc3)ccnc2O1 (stereo not drawn)	i	nt	i	nt	i	i
Cc1cc2cc(CNC(=O)Nc3ccccc3)ccc2n1C	56	i	i	i	i	i	BoNTA LC inh 1=i;BoNTF LC inh 1=i;LF protease CP1=i
SMILES	BoNT A protease	MazEF act	Anthrax LF inh2	DUSP3 inh	BoNT F protease	Autofluor counter	others
Cc1ccc(-n2ncc(C(=O)NCC3CCN(C4CCCC4)C3)c2C2CCN(C(=O)OC(C)(C)C)CC2)cc1 (stereo not drawn)	i	i	i	i	i	i
COc1ccc(C2C(C#N)=C(C)NC3=C2C(=O)c2ccccc23)cc1 (stereo not drawn)	i	i	i	i	i	i
c1ccc2c(-c3nc4ccccc4[nH]3)cccc2c1	i	i	i	nt	i	i
Cc1ccc(OCCOCCn2cnc3ccccc3c2=O)cc1C	nt	nt	nt	i	nt	nt
COc1cc2cc(CN(C(=O)NC3CCCCC3)C3CCCC3)c(=O)[nH]c2cc1OC	i	i	i	i	i	i
CN(CC(=O)Nc1ccc(F)cc1)C(=O)COC(=O)Cc1cccs1	i	i	i	nt	40	?	BoNTA LC inh 1=i;BoNTF LC inh 1=i;LF protease CP1=i
CCOc1cc(C(=O)NCC2CCCO2)cc(OCC)c1OCC (stereo not drawn)	i	i	i	i	i	i
NCCc1c[nH]c2ccccc12	i	i	i	i	i	i
CCOC(=O)NCc1ccc2c(c1)cc(C)n2C	41	i	42	51	i	i	BoNTA LC inh 1=i;BoNTF LC inh 1=i;LF protease CP1=i
C=CCn1c(N2CCCC2)nc2c1c(=O)n(C)c(=O)n2C	i	i	44	i	i	i	BoNTA LC inh 1=i;BoNTF LC inh 1=i;LF protease CP1=i
COc1ccc(C)cc1NS(=O)(=O)c1ccc(Cl)nc1	i	i	i	nt	i	i
O=C(CCn1ccnc1)Nc1ccc2ccccc2c1	i	i	i	i	37.5	i	BoNTA LC inh 1=i;BoNTF LC inh 1=i;LF protease CP1=i
CCn1nccc1NC(=O)c1csc([C@@H]2C[C@H](O)[C@@H](CO)O2)n1	i	nt	i	nt	i	i
CC(C)n1c(NCc2ccccc2O)nc2ccccc21	i	i	i	i	49	i	BoNTA LC inh 1=i;BoNTF LC inh 1=i;LF protease CP1=i
COc1ccc(/C=C2\SC(=S)N(CCCC(=O)Nc3cccc(C(=O)O)c3)C2=O)cc1OC	i	i	i	i	i	i
O=C(CC1c2cc(F)ccc2C=C(c2ccsc2)N1c1ccc(C#CCCO)cc1)c1ccco1 (stereo not drawn)	i	nt	i	nt	i	i

Bioassay records from PubChem.
